High-throughput results: PubChem BioAssay, The Scripps Research Institute Molecular Screening Center
Hits are enriched below; roughly 2.3% of the tested compounds scored in any of these assays.
M1 PAM parental: counter-screen for M1 PAMs: effect in parental CHO-K1 cells | activation, % at 3 µM | ATP EC20, Fluo-8 calcium fluorescence; 0% at ATP EC20, 100% at ATP max | hit rate 0.02% among 360,000;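 active means activation above the run cutoff, the mean activation of all test compounds plus 3 SD, cut at about 40% in these data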;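 further: peak over basal fluorescence ratio in a 140 s read after ATP addition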
CHRM1 agonist: activates human CHRM1 receptor | P11229 | CHO-K1 hM1, Fluo-8 calcium fluorescence, agonist mode; 0% DMSO, 100% acetylcholine EC100 | activation, % at 3 µM | hit rate 0.33% among 360,000 | AID 588814;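 active means activation above the run's mean compound activation plus 3 SD, cut at about 16% in these data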;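 further: peak over basal fluorescence ratio within a 140 s kinetic read after compound addition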
Target sequence (P11229 whole entry, looked up): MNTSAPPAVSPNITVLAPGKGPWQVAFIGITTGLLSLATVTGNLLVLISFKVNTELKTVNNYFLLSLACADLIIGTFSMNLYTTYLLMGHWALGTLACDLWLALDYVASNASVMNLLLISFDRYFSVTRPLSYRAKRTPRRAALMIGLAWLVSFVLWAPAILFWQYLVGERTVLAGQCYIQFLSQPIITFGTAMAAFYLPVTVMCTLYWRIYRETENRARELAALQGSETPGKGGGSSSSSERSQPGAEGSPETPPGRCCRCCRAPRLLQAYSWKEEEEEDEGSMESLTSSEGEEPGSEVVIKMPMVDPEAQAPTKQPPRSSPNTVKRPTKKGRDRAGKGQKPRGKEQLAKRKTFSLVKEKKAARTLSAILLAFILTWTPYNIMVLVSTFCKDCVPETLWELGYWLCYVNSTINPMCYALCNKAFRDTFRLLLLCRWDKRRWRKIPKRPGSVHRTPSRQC
CHRM1 antagonist: human CHRM1 antagonism | P11229 | CHO-K1 hM1, Fluo-8 calcium fluorescence, ACh EC80 antagonist | inhibition, % at 3 µM | hit rate 1.3% among 360,000;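 active means percent inhibition above its own plate's cutoff, namely the mean of that plate's compound wells plus 3 SD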;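 further: peak over basal fluorescence ratio during 140 s after agonist addition; 0% = ACh EC80 plus DMSO and 100% = DMSO alone without agonist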
M1 ag parental: counter-screen for M1 agonists: effect in parental CHO-K1 cells; Fluo-8 calcium fluorescence; scaled to maximal ATP response, vehicle zero; activation, % at 3 µM; hit rate 0.48% among 360,000; in the data active means activation above about 15%;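 further: untransfected CHO-K1 host cells lacking M1 receptor as counterscreen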
CHO-K1 Ca antag: counter-screen for M1 antagonists: effect in parental CHO-K1 cells. ATP-induced calcium, Fluo-8 fluorescence. inhibition, % at 3 µM. hit rate 0.6% among 360,000;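 active means inhibition above a per-plate cutoff, the plate's mean sample inhibition plus 3 SD, cut at about 24% in these data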;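 further: 0% = DMSO plus EC80 ATP and 100% = DMSO alone without ATP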
M1 PAM: human CHRM1 positive allosteric modulation; hit rate 0.088% among 360,000; CHO-K1 hM1, Fluo-8 calcium fluorescence, ACh EC20; 0% = ACh EC20, 100% = maximal ACh; activation, % at 3 µM; in the data active means activation above about 19%, passing the limit was not always enough
* marks the source's active call; other numbers are inactive results; . = no result given.

SMILES | M1 PAM parental | CHRM1 agonist | CHRM1 antagonist | M1 ag parental | CHO-K1 Ca antag | M1 PAM
Cc1cc(N2CCN(c3ccccn3)CC2)n2c(nc3ccccc32)c1C#N | 2 | 0 | 1 | 1 | 29* | 0
CC(C)(C)c1ccc(/C=N/OCC(=O)NCc2ccccc2)cc1 | 21 | 18* | -10 | 1 | -13 | 15
Cc1ccc(NC(=S)NCc2ccccc2)cc1[N+](=O)[O-] | -14 | -1 | 25 | 12 | 20 | -17
OC(CN1CCN(c2cccc(C(F)(F)F)c2)CC1)c1c[nH]c2ccccc12 (centres undefined) | -7 | -3 | 12 | 2 | 30* | -2
CC1=C(C(=O)c2ccccc2)C(c2cccc([N+](=O)[O-])c2)NC(=S)N1 (centres undefined) | 4 | -6 | 2 | 1 | -11 | -1
OCCN1CCN(CC/C=C2/c3ccccc3Sc3ccc(Cl)cc32)CC1 | 11 | -6 | 10 | 2 | 0 | -19
O=C(NC(=S)Nc1ncccn1)c1ccc(Cl)cc1Cl | 12 | -6 | -7 | 21* | -4 | 10
O=C(/C=C/c1ccc(Cl)c([N+](=O)[O-])c1)Nc1cccc(NC(=O)c2ccco2)c1 | -14 | -3 | 34* | 7 | 28* | -23
O=C1NC[C@@H](CCCCN2C[C@H](Cc3ccc(O)cc3)N(Cc3ccccc3)C(=O)C2=O)N(CCC2CCCCC2)C1=O | 17 | . | . | 1 | -25 | .
Cc1cc(NC(=O)CN2C(=O)NC3(CCCCC3)C2=O)ccc1N1CCCC1 | -1 | -4 | 3 | 1 | -1 | -1
Clc1cccc(CN2CCC(Cc3ccccc3)CC2)c1 | 17 | -10 | 11 | 2 | -32 | -16
COc1ccc(S(=O)(=O)N2CC=C(c3ccccc3)CC2)cc1OC | -10 | 0 | -13 | 1 | 1 | 4
COC(=O)C1=C(C)NC(C)=C(C(=O)OC)C1c1ccco1 | 6 | -3 | 0 | 19* | -3 | 9
CCn1c(SCCN2CCCCC2)nnc1-c1ccc(S(=O)(=O)N2CCOCC2)cc1 | -2 | -4 | 93* | 0 | -4 | -20
COc1ccc(Cl)c(NC(=O)C/C(C)=N/NC(=O)CCc2ccccc2)c1 | -8 | -5 | -1 | 0 | -11 | 5
CC(C)n1c(NCc2ccccc2O)nc2ccccc21 | 17 | -4 | -8 | 23* | 1 | 9
S=c1[nH]nc(-c2ccncc2)n1/N=C/C(Cl)=C\c1ccccc1 | 8 | 39* | 11 | 1 | -15 | 1
COc1c(F)c(F)c(C(=O)Nc2ccc(N3CCN(Cc4ccccc4)CC3)cc2)c(F)c1F | -14 | -9 | 47* | 8 | -8 | -33
CCOC(=O)C1CCCN(Cc2nc(Cc3cccc(F)c3)no2)C1 (centres undefined) | 17 | 33* | -3 | 2 | -10 | -8
CCN(CC(=O)Nc1c(F)cccc1F)C(=O)CSc1nc(C)cc(C)n1 | -10 | -2 | -7 | 0 | 1 | 12
OC(CNCCc1ccccc1)COc1ccc(OCC(O)CNCCc2ccccc2)cc1 (centres undefined) | 17 | -8 | 7 | 1 | -3 | -4
COc1cccc(Cl)c1NC(=O)N1CCN(c2cc(C)nc3ccccc23)CC1 | 15 | -9 | -8 | 0 | -27 | 0
CCC1Oc2ccccc2N(CC(=O)NCCCN2CCOCC2)C1=O (centres undefined) | -1 | -4 | -2 | -1 | 27* | 8
C=CC[C@@H](CC(=O)N[C@@H](CO)Cc1ccccc1)C(=O)NCCOC(=O)[C@@H](CC=C)Cc1ccc(F)cc1 | -14 | 0 | -8 | 0 | 24* | 7
CC(C)CNC(=O)C1c2ccccc2Oc2ccccc21 | 16 | -5 | -4 | 0 | -13 | 6
SMILES | M1 PAM parental | CHRM1 agonist | CHRM1 antagonist | M1 ag parental | CHO-K1 Ca antag | M1 PAM
C[C@@H]1CN(C2CCN(Cc3nc(C(c4ccccc4)c4ccccc4)no3)CC2)C[C@H](C)O1 | 11 | -13 | 1 | 0 | -3 | -21
O=C(c1ccc(CSc2nc3ccncc3[nH]2)cc1)N1CCCCCC1 | 17 | -5 | -1 | 4 | -15 | 1
O=C(Nc1nnc([C@@H]2C[C@H](O)[C@@H](CO)O2)s1)NC(c1ccccc1)c1ccccc1 | 8 | -1 | -15 | 0 | -15 | 4
N#CC(NC(=O)OCc1ccccc1)c1ccccc1 (centres undefined) | 6 | -3 | 9 | 0 | -9 | 4
Cc1cc(C)c(OCC(=O)Nc2ccccc2N2CCOCC2)c(C)c1 | 17 | 18* | 23 | 17* | 16 | 3
O=c1[nH]nc(Br)c(=O)n1C(c1ccccc1)c1ccccc1 | 28 | 19* | 8 | 26* | -14 | -13
COc1ccc(-c2cc(NC(C)=O)c3ncc(-c4ccc(F)cc4)n3c2)cc1OC | 17 | -4 | -7 | 3 | -12 | -2
O=C(NCCCN1CCOCC1)C(=O)N/N=C/c1c(Cl)cccc1Cl | 21 | -10 | 2 | 0 | -12 | 8
Oc1ccc(Cl)cc1CNCc1ccc(F)cc1 | 11 | 18* | -5 | 10 | -14 | 6
COc1ccc(N2CC(NC(=O)Nc3ccccc3)CC2=O)cc1 (centres undefined) | 1 | 2 | 1 | 15* | 11 | 2
Clc1ccc(OCCN2CCCCC2)cc1Cl | 12 | -12 | 29* | 1 | -15 | -17
CC(=O)N1CCN(c2nc3ccc([N+](=O)[O-])cc3s2)CC1 | -7 | 1 | -17 | 4 | -11 | 10
Cc1noc(/C=C/c2ccco2)c1S(=O)(=O)N1CCC(C(=O)NC(C)c2ccccc2)CC1 (centres undefined) | -3 | -5 | -11 | 0 | 23 | 9
O=C(O)c1ccc(OS(=O)(=O)c2ccc(Cl)s2)c(Cl)c1 | 14 | -4 | -5 | 1 | -18 | 5
COC(=O)c1ccc(/C=N\NC(=O)CC(=O)NCCc2ccccc2)cc1 | 2 | -7 | -2 | 17* | 15 | 7
O=C(NC(=S)Nc1cccc(Cl)c1Cl)C1CC1 | 9 | -1 | 0 | 0 | -1 | 3
Cc1nc2c(o1)CCc1ccccc1C2N1CCN(C)CC1 (centres undefined) | 20 | -7 | 99* | 0 | -15 | -31
Cn1c(=O)c(NCCO)c2c3c(cccc31)C(=O)c1ccccc1-2 | -3 | 70* | 6 | 34* | 18 | -16
CN(CC(=O)Nc1cccc(S(=O)(=O)N2CCCC2)c1)CC(=O)Nc1ccc(Cl)c(C(F)(F)F)c1 | -10 | -1 | 26* | 6 | 32* | -5
